Experimental findings from PubChem BioAssay (NCATS) are described below.

Records with an inconclusive call do not appear. Where a call stands in place of a potency, no number is given. Active and inactive are the calls of the source. The call rests on the fitted dose curve; tested in HEK293 reporter line.

The assay in a line: qHTS for Inhibitors of the Functional Ribonucleoprotein Complex (vRNP) of Lymphocytic Choriomeningitis Arenaviruses (LCMV): Viability assay - alamar blue signal for LCMV Primary Screen (AID 1347085). Further: nearly all actives have a fitted effect of over 80% in size. As to conditions: alamar blue viability counter-screen, LCMV vRNP screen cells; series mostly up to 57.5 µM. In general terms: Quantitative high-throughput screening tests each substance at several concentrations.
`COc1ccc(C(=O)OC2CC3CC[C@H](C2)N3C(C)=O)cc1OC` (some centres undefined): the Potency entry is “inactive”. Under `C=C1CC[C@H](O)C/C1=C/C=C1\CCC[C@]2(C)[C@@H]([C@H](C)CCC(O)C(C)(C)O)CC[C@@H]12` (some centres undefined) stands “inactive”.

For `CC(C)CN(C[C@H](O)[C@H](Cc1ccccc1)NC(=O)O[C@H]1CCOC1)S(=O)(=O)c1ccc(N)cc1`, the Potency result was “inactive”. For `O=C1NC2C(=CC(O)C(O)C2O)c2cc3c(c(O)c21)OCO3` (centres undefined), the Potency entry is “inactive”. For `CC(C)(O[C@@H]1O[C@H](CO)[C@@H](O)[C@H](O)[C@H]1O)[C@H]1Cc2cc3ccc(=O)oc3cc2O1`, the Potency result was “inactive”. In the case of `COc1cc2oc(=O)ccc2cc1O`, the Potency entry was “inactive”. Regarding `CCN(CC)CCNC(=O)c1ccc(NS(C)(=O)=O)cc1`, the Potency entry was “inactive”. With `O=c1c(O[C@@H]2OC([C@H](O)CO)[C@H](O)[C@H]2O)c(-c2ccc(O)c(O)c2)oc2cc(O)cc(O)c12` (some centres undefined), the Potency entry is “inactive”.

Take `CCOC(=O)c1ccccc1`: the Potency result was “inactive”.

For `CCCC(=O)C(C)=O`, the Potency result is “inactive”.

`CO[C@H]1C[C@H](O[C@H]2[C@H](C)O[C@@H](O[C@@H]3/C(C)=C/C[C@@H]4C[C@@H](C[C@]5(C=C[C@H](C)[C@@H](C6CCCCC6)O5)O4)OC(=O)[C@@H]4C=C(C)[C@@H](O)[C@H]5OC/C(=C\C=C\[C@@H]3C)[C@]54O)C[C@@H]2OC)O[C@@H](C)[C@@H]1O`: the Potency result is “inactive”.

For `CNCCO`, the Potency entry was “inactive”.

As to `CC(C)CCC[C@@H](C)[C@@H]1CC[C@H]2C3=CC=C4CC(O)CC[C@]4(C)[C@H]3CC[C@@]21C` (some centres undefined), the Potency result is “inactive”. Under `CCOC(=O)c1c(C)nc(C)c(C(=O)OCC)c1-c1ccccc1` stands “inactive”.
